The values that follow come from PubChem BioAssay AID623870 (Broad Institute, 2012).

For orientation: inhibition means the change of the read-out against control, counted positive when it falls.

Out of some 390,000 compounds screened, about 2,600 (0.67%) were called active. What follows is part of a selection rich in actives, with near analogues and random picks from the rest. Values without a mark were called inactive.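 The calls were made as follows: active = mean inhibition of replicates at least 50% and at least half of replicates each reaching 50%; inconclusive = half or more replicates reach 50% but mean below 50%; inactive = the rest.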

The assay deals with Transforming acidic coiled-coil-containing protein 3 (Homo sapiens) (UniProt Q9Y6A5). The assay is described as follows: disruptors of ARNT/TACC3 protein interaction, primary screen, biochemical, AlphaScreen, single concentration (AID 623870).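 Also: 0% = complete ARNT plus TACC3 wells and 100% = ARNT alone without TACC3.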 The conditions noted are these: AlphaScreen His-ARNT PAS-B/GST-TACC3 binding, luminescence; at 9.99 µM; stronger effect = higher value; TACC3 fragment carries E629A point mutation.
On to `O=C(C[C@@H]1C=C[C@@H](NC(=O)c2ccccc2)[C@H](CO)O1)NCCc1ccncc1`, for which the inhibition was -9.84%.

For the compound `CNC[C@H]1OCCCC[C@H](C)Oc2ccc(NS(C)(=O)=O)cc2C(=O)N([C@@H](C)CO)C[C@H]1C`, the inhibition is -0.797%.

Take `CCN(CC)c1ccc(/C=N/Nc2nc(C)cc(C)n2)c(O)c1`: the inhibition was 69.4% (active).

Consider `COc1ccc(C(=O)Nc2ccc3c(c2)C(=O)N(C)C[C@@H](OC)[C@H](C)CN(C(C)=O)[C@@H](C)CO3)cc1`, for which the inhibition was -6.1%.

Turning to `O=C(COc1cccnc1[N+](=O)[O-])Nc1ccc(Cl)cc1F`, the inhibition was -2.26%.

Take `O=C(NCc1cccnc1)c1nc(-c2cccs2)no1`: the inhibition is -5.94%.

For the compound `Cc1ccc(S(=O)(=O)N2CCCC2CO)cc1` (stereo unspecified), the inhibition was -6.07%.

With `Cc1ccc(S(=O)(=O)n2oc(=O)c(C3CCCCC3)c2N)cc1`, the inhibition was 64.1% (active).

`COc1ccc(CNC(=O)C[C@H]2C[C@@H]3c4cc(NC(=O)NC5CCCC5)ccc4O[C@@H]3[C@H](CO)O2)cc1`: the inhibition was -2.96%.

On to `COc1c(O)ccc2c1CN1CCc3cc4c(cc3C1C2)OCO4` (stereo unspecified), for which the inhibition is 59.9% (active).

As to `C[C@@H]1CN([C@H](C)CO)C(=O)c2cc(NS(=O)(=O)c3ccccc3)ccc2O[C@H]1CN(C)S(=O)(=O)c1cccs1`, the inhibition is 0.265%.

In the case of `O=C(NCCCn1ccnc1)c1cc2c(s1)CCCC2`, the inhibition was 49.3% (active).

As for `C[C@H](CO)N1C[C@H](C)[C@@H](CN(C)CC2CCCCC2)Oc2ccc(NS(=O)(=O)c3cccs3)cc2CC1=O`, the inhibition was 8.01%.

`C/C=C/c1cnc2c(c1)C(=O)N([C@H](C)CO)C[C@H](C)[C@@H](CN(C)S(=O)(=O)c1ccccc1F)O2`: the inhibition is -4.04%.

Consider `CC1=NN(c2ccc(Cl)c(C(=O)O)c2)C(=O)/C1=C/c1ccc(-c2ccccc2[N+](=O)[O-])o1`, for which the inhibition is 29.2% (active).

For `COc1ccc(CC(=O)N/N=C(\C)c2ccccn2)cc1`, the inhibition was 65.8% (active).

As for `CO[C@@H]1CC[C@@H]2CCOc3ccc(C#N)cc3C(=O)N(C)C[C@H](c3ccccc3)CC(=O)N(C)C[C@H]1O2`, the inhibition was -7.48%.

As to `CCOC(=O)C1CCN(C(=O)C2CCN(S(=O)(=O)CC)CC2)CC1`, the inhibition is -3.42%.

In the case of `CO[C@H]1O[C@H](CO)[C@@H](OC(=O)Nc2ccccc2-c2ccccc2)[C@H](OC(=O)Nc2ccccc2)[C@H]1OC(=O)Nc1ccccc1`, the inhibition is 0.749%.

Turning to `Cc1ccccc1NC(=O)CSC1=NCCN1`, the inhibition is -6.23%.

As for `C[C@@H]1CN([C@H](C)CO)C(=O)c2c(c3ccccc3n2C)-c2ccccc2CO[C@@H]1CN(C)C(=O)Nc1ccccc1`, the inhibition is 6.33%.

For the compound `CC(c1ccccn1)N(CCN(C)C)C(=S)Nc1ccccc1F` (stereo unspecified), the inhibition is 56.1% (active).

Regarding `C[C@@H](O)C#Cc1cnc2c(c1)C(=O)N([C@@H](C)CO)C[C@H](C)[C@H](CN(C)Cc1cncnc1)O2`, the inhibition was -0.882%.

For `O=C1CSC(=S)N1/N=C/c1ccc(O)c([N+](=O)[O-])c1`, the inhibition is 12.1%.

Regarding `O=C(Nc1nnc(C2=COCCO2)o1)c1ccc([N+](=O)[O-])s1`, the inhibition was 32.6%.

Take `CCNC(=O)[C@H]1[C@H](CO)[C@H]2Cn3c(ccc(-c4cccc(OC)c4)c3=O)[C@H]2N1Cc1nccs1`: the inhibition is -9.07%.

Consider `O=C(C[C@H]1C[C@H]2c3cc(NC(=O)Nc4ccccc4F)ccc3O[C@H]2[C@H](CO)O1)NCc1ccccn1`, for which the inhibition is -10.9%.

For the compound `C[C@@H]1CN([C@H](C)CO)S(=O)(=O)c2ccc(-c3ccncc3)cc2O[C@@H]1CN(C)C(=O)CN(C)C`, the inhibition was 12%.

Turning to `CC(NC(=O)COc1cccnc1[N+](=O)[O-])c1ccc(Cl)cc1Cl` (stereo unspecified), the inhibition was 1.05%.

For the compound `COc1ccc(S(=O)(=O)Nc2ccc3c(c2)CC(=O)N([C@H](C)CO)C[C@H](C)[C@H](CN(C)CC2CC2)O3)cc1`, the inhibition is -8.43%.

Consider `O=C(NCCCc1ccccc1)C(=O)NCC1OCCN1S(=O)(=O)c1ccccc1` (stereo unspecified), for which the inhibition is 0.478%.

With `COc1ccc(S(=O)(=O)N(C)C[C@@H]2OCc3ccccc3-c3ccccc3C(=O)N([C@@H](C)CO)C[C@@H]2C)cc1`, the inhibition is -0.955%.

Regarding `COc1ccc(S(=O)(=O)N(C)C[C@H]2OCCCC[C@H](C)Oc3ccc(NC(=O)CCC(F)(F)F)cc3C(=O)N([C@@H](C)CO)C[C@@H]2C)cc1`, the inhibition was 1.97%.

In the case of `CCc1nnc(NC(=O)CCN(c2ccc(C)cc2)S(=O)(=O)c2ccccc2)s1`, the inhibition is 2%.

Regarding `COc1cccc(C(CC(=O)NCCN2CCOCC2)NS(=O)(=O)c2ccc(C)cc2)c1OC` (stereo unspecified), the inhibition was -9.59%.

In the case of `C[C@@H]1CN([C@@H](C)CO)S(=O)(=O)c2ccc(C3=CCCC3)cc2O[C@H]1CN(C)C(=O)CC1CC1`, the inhibition is 3.76%.

As to `C[C@@H]1CN([C@H](C)CO)C(=O)c2cc(C#CC3(O)CCCC3)cnc2O[C@H]1CN(C)Cc1ccncc1`, the inhibition was -3.19%.

Turning to `C[C@H](CO)N1C[C@H](C)[C@H](CN(C)CC2CC2)OCCCC[C@H](C)Oc2ccc(NS(=O)(=O)c3cccs3)cc2C1=O`, the inhibition was -8.86%.

As to `COc1ccc(Cc2nnc(N/N=C/c3ccccc3O)[nH]c2=O)cc1OC`, the inhibition was 58.3% (active).

In the case of `CCc1n[nH]c(=S)n1/N=C/c1c[nH]c2ccc(Br)cc12`, the inhibition was -4.96%.

With `CCc1cc(=O)oc2c(C)c(OCC(=O)NCCN3CCOCC3)ccc12`, the inhibition is -0.887%.

For the compound `CNC[C@H]1Oc2cc(C#Cc3ccccn3)ccc2S(=O)(=O)N([C@H](C)CO)C[C@@H]1C`, the inhibition is 47.7% (active).

Consider `CO[C@H](CN(C)C(=O)c1cnccn1)[C@@H](C)CN([C@@H](C)CO)S(=O)(=O)c1ccc(C)cc1`, for which the inhibition was 3.1%.

On to `NC(=O)C1CCN(C(=O)COc2cccc3cccnc23)CC1`, for which the inhibition was -5.01%.

In the case of `Cc1noc(C)c1NC(=O)Nc1ccc2c(c1)C(=O)N([C@H](C)CO)C[C@H](C)[C@H](CN(C)Cc1ccc(C(=O)O)cc1)OCCCC[C@H](C)O2`, the inhibition was -1.31%.

As for `CCSC1(SCC)N=C(N)C2(C#N)C(c3ccccc3)NC(C)=CC12C#N` (stereo unspecified), the inhibition is 48.6% (active).
